D3 antag – antagonists of human D3 dopamine receptor. max response, negative = inhibition, %. 360,000 tested, 2.5% active. P35462. D3R cells, DiscoveRx beta-arrestin luminescence, antagonist mode; active compounds read low. AID 652054; in the data active = max response below about -50%; inconclusive = no clear call, values can overlap the other calls
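Cells plated overnight at 1500 cells/well, then exposed to library compounds with dopamine controls for 90 minutes at 37 degrees C. DiscoveRx reagent added for 30–60 minutes at room temperature; luminescence read, quantitative HTS format.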
DRD3 agonist – D3 dopamine receptor (human) agonism. 410,000 tested, 0.58% active. max activation, %. D3R DiscoveRx beta-arrestin cells, luminescence, 90 min. P35462; in the data active = max activation above about 30%
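Cells at 1500/well, incubated overnight, then treated with pinned compounds (dopamine as control) for 90 min at 37 degrees C. DiscoveRx reagent added for 30 - 60 minutes at room temperature; luminescence read.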
LDHA inh – LDHA (human) enzyme inhibition; P00338; purified LDHA, NADH/diaphorase-resazurin fluorescence; active compounds read low; activity change, % (values are at about 110 or 230 µM); 480,000 tested, 0.15% active; AID 1347041; in the data active = activity change below about -30%; inconclusive = mostly about -25% to -30%
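Resorufin fluorescence (ex540/em590), read at 0 and 20 min after diaphorase/resazurin addition, reports the NADH left after a 5 min room-temperature reaction of 2 nM human LDH5 with 0.06 mM NADH and 0.2 mM pyruvate.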
RGS4 inhibitor – human RGS4 inhibition; AID 504845; Transcreener GDP fluorescence polarization, RGS4-accelerated GTP hydrolysis; Potency, µM (series often up to 114 µM), most hits filed as inhibitors; P49798; 390,000 tested, 0.039% active; active = well fitted inhibition curve with a large enough effect; inconclusive = small, poorly fitted or top-dose-only effect; inactive = no such curve, though single readings can be large or run the other way; also: nearly all actives have a fitted effect of over 75% in size
Target sequence (P49798 whole entry, looked up): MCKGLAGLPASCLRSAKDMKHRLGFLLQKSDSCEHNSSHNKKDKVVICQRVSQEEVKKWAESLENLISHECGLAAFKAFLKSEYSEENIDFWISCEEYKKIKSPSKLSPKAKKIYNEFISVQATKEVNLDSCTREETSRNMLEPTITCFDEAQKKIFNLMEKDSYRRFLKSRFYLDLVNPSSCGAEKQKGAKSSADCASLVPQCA
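MLSMR compounds (23 nl, pin-transferred) preincubated 10 min at room temperature with a 500nM (2x) first reagent, then RGS4 at 900nM (2x) plus Transcreener GDP mix added; fluorescence polarization (620/688 nm) read before and after 90 min at 30 °C.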
PI4K2A inh – blocks human PI4K2A kinase activity; purified PI4K2A, ADP-Glo luminescence, 1 h; active compounds read low; activity change, negative = inhibition, % at 76.9 µM; 420,000 tested, 0.13% active; Q9BTU6; in the data active = activity change below about -50%; inconclusive = mostly about -30% to -49%
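PI4K2A activity was measured by ADP-Glo luminescence: enzyme (4 ug/mL stock) and phosphatidylinositol (1.2 mM stock) in Tris pH 7.5/MgCl2/EGTA/Triton X-100 buffer were reacted with ATP (300 microM stock) for one hour at ambient temperature.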
pAkt inh – inhibitors of Akt phosphorylation. activity change, % for hits at 50 µM. 360,000 tested, 0.32% active. Neuro2A IGF-stimulated pAkt S473 HTRF, 20 min; active compounds read low. AID 651550; in the data active = activity change below about -80%; inconclusive = mostly about -51% to -80%
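Single-point screen (50 µM final compound) in Neuro2A cells stimulated 20 min with 6 nM IGF at 37 deg C. After lysis, Ser473-phosphorylated Akt read by HTRF (ex 330 nm, em 615/665 nm) as the 665/615 ratio.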
Of the large screens only hits and unclear results are named; the others gave an inactive call. Sampled rows, rich in hits. Any-hit rate of the full collection: about 2.8%.

COc1ccccc1N1CCN(C(=O)c2cc3n(n2)C(C(F)(F)F)CC(c2ccco2)N3)CC1 (configuration not stated)	pAkt inh -107%
CCOC(=O)C(NC(=O)c1ccc(OC)cc1)(Nc1cc(C)on1)C(F)(F)F (configuration not stated)	none
NNc1nc(Nc2ccccc2)nc(N2CCCCC2)n1	D3 antag inconclusive
C=CCOC(=O)/C(=C\c1ccc(OC)cc1)NC(=O)c1ccco1	D3 antag -51
CCCC(=O)NC(c1ccc(C)cc1)c1ccc2cccnc2c1O (configuration not stated)	DRD3 agonist 31.4
COc1ccccc1N1CCN(C(=O)COc2cccc3ccccc23)CC1	none
O=C(Nc1ccc(F)cc1)Nc1nnc([C@@H]2C[C@H](O)[C@@H](CO)O2)s1	DRD3 agonist 62 (no result: RGS4 inhibitor)
Cn1c(SCc2ccc(Cl)c3cccnc23)nnc1C(F)(F)F	none (no result: D3 antag, DRD3 agonist, RGS4 inhibitor, PI4K2A inh, pAkt inh)
CC(C)C[C@H]1CNC(=S)N1C[C@H]1CCCN1C[C@H](Cc1ccccc1)N1C[C@H](Cc2ccc(O)cc2)N(CC2CCCCC2)C1=S	none (no result: RGS4 inhibitor)
CC(C)OCCCNC(=O)c1cccc(CS(C)(=O)=O)c1	none (no result: D3 antag, DRD3 agonist, RGS4 inhibitor, PI4K2A inh, pAkt inh)
COc1cccc(-c2nc(C)c(C(=O)NCc3ccncc3)s2)c1	none (no result: D3 antag, DRD3 agonist, RGS4 inhibitor, PI4K2A inh, pAkt inh)
Cc1c(-c2ccccc2)oc2c(C(=O)N3CCCN(Cc4ccc(F)cc4)CC3)cccc2c1=O	none (no result: D3 antag, DRD3 agonist, RGS4 inhibitor, PI4K2A inh, pAkt inh)
CC(C)N1C(=O)NC2(c3ccccc3)N(C)C(=O)N(C)C12c1ccccc1 (configuration not stated)	none
O=C(CCNC(=O)Cn1ccc2ccccc2c1=O)NCCCN1CCN(c2ccc(F)cc2)CC1	D3 antag inconclusive
COc1cc(C=C2C(=O)c3ccccc3C2=O)ccc1O	D3 antag -77.2
Cc1cccc(C(C)C)c1NC(=O)c1ccc2c(c1)CCC2	none (no result: D3 antag, DRD3 agonist, RGS4 inhibitor, PI4K2A inh, pAkt inh)
CC(C)C[C@H]1CNC(=S)N1CC1CCCN1C[C@H](Cc1ccc(O)cc1)N1C[C@H](Cc2ccccc2)N(CC2CCCCC2)C1=S (some centres not stated)	D3 antag -81
O=C(Nc1cccc(C(F)(F)F)c1)c1noc2c1CCCCC2	none (no result: D3 antag, DRD3 agonist, RGS4 inhibitor, PI4K2A inh, pAkt inh)
CCCCCc1cc(=O)oc2c(C(CCN3CCCC(C)C3)c3ccc(N(C)C)cc3)c(OC)cc(OC)c12 (configuration not stated)	none
Cc1cc(C)c(S(=O)(=O)/N=C2/C=C(Sc3ncn[nH]3)C(=O)c3ccccc32)cc1C	D3 antag -69, PI4K2A inh -54
COC(=O)c1c(NC(=O)c2ccco2)sc2c1C(C(=O)OC)CC2 (configuration not stated)	D3 antag -50.1
COC(=O)c1ccc(NS(=O)(=O)c2ccc(C)cc2)c(C)c1	none (no result: D3 antag, DRD3 agonist, RGS4 inhibitor, PI4K2A inh, pAkt inh)
CC(C)C(C)(C#N)NC(=O)COc1ccccc1C(F)(F)F (configuration not stated)	none (no result: D3 antag, DRD3 agonist, RGS4 inhibitor, PI4K2A inh, pAkt inh)
O=C1NC[C@H](Cc2ccccc2)N(C[C@@H]2CCCN2C[C@H](Cc2ccc(O)cc2)N2C[C@H](Cc3ccc(O)cc3)N(CCc3ccccc3)C(=O)C2=O)C1=O	none (no result: RGS4 inhibitor)
CCCN(C)c1ccc(/C=N/NC(=S)Nc2ccc(CC)cc2)cc1	none (no result: D3 antag, DRD3 agonist, RGS4 inhibitor, PI4K2A inh, pAkt inh)
Cc1ccnc2nc(C(=O)Nc3ccc(N4CCOCC4)cc3)nn12	PI4K2A inh inconclusive, pAkt inh -103%
CC(C)CN1CCC(=O)N([C@H](COc2ccccc2)c2ccccc2)CC1	D3 antag -70
Cc1[nH]n(C(N)=S)c(=O)c1N=Nc1ccc(S(=O)(=O)N2CCCC2)cc1	D3 antag -78.1
O=C(CSc1oc(-c2ccccc2)nc1S(=O)(=O)c1ccc(Br)cc1)c1ccccc1	RGS4 inhibitor inconclusive (no result: D3 antag, pAkt inh)
O=C(Nc1nc(-c2ccccc2Cl)cs1)c1cccc(N2CCCC2=O)c1	none (no result: D3 antag, DRD3 agonist, RGS4 inhibitor, PI4K2A inh, pAkt inh)
CCOC(=O)C1CCN(C(=O)CN(Cc2ccc(Cl)cc2)S(C)(=O)=O)CC1	D3 antag -56
Cc1ccc(-n2ncc3c(=O)[nH]c(SCC(=O)N4CCOCC4)nc32)cc1	none
CC1=NN(c2nc(-c3ccc(C)cc3)cs2)C(=O)C1N=Nc1cccc(O)c1 (configuration not stated)	RGS4 inhibitor inconclusive
COc1ccc(NC(=O)C2CCN(C(=O)Nc3ccccc3)CC2)cc1S(=O)(=O)N(C)C	D3 antag -67
O=C(c1cccc(S(=O)(=O)N2CCOCC2)c1)N1CCC(Cc2ccccc2)CC1	none
CCCCCCN1CCN(C2CN(Cc3ccccc3)S(=O)(=O)C2)CC1 (configuration not stated)	D3 antag -93.6 (no result: RGS4 inhibitor)

Compound activity as filed in PubChem.
